In test [1] the target is Voltage-gated inwardly rectifying potassium channel KCNH2 (Homo sapiens) (UniProt Q12809). Description: qHTS Assay for Small Molecule Inhibitors of the Human hERG Channel Activity (AID 588834).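 Further: lower thallium flux fluorescence means stronger hERG block; nearly all actives have a fitted effect of over 50% in size.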 Further: potency means the concentration at half of the fitted maximal effect. In outline:
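Thallium serves as surrogate for K+ influx through BacMam-delivered hERG in U2OS cells. Compounds are added for about 10 minutes after dye loading; stimulation buffer then starts flux, monitored kinetically on FDSS.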

A short description of test [2]: S16 Schwann cell viability assay (CellTiter-Glo assay) (AID 624031). Further: nearly all actives have a fitted effect of over 70% in size. Further: potency means the concentration at half of the fitted maximal effect. In outline:
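Counter-screen for cytotoxicity: parental S16 rat Schwann cells lacking the PMP22 reporters, treated 24 h with compound, viability from cellular ATP by CellTiter-Glo luminescence, normalized to DMSO (0%) and no-cell wells.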

Test [3] in a line: S16 Schwann cell PMP22 intronic element firefly luciferase assay (AID 624032). Further: nearly all actives have a fitted effect of over 30% in size. Further: potency means the concentration at half of the fitted maximal effect. In outline: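 Luciferase reporter of PMP22 intronic-element expression in stably transfected S16 rat Schwann cells, read by ONE-Glo luminescence after 24 h compound exposure at 37 C. Activity scaled between DMSO (0%) and positive-control PTC124; concentration-effect curves quality-classified.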
Test [4] addresses Luciferin 4-monooxygenase (Photinus pyralis) (UniProt P08659). Description: Biochemical firefly luciferase enzyme assay for NPC (AID 624030). Further: nearly all actives have a fitted effect of over 70% in size. Further: potency means the concentration at half of the fitted maximal effect. In outline:
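Direct inhibition of firefly luciferase enzyme (10 nM final, 50 mM Tris Acetate) assessed by luminescence within 5 minutes. Percent activity scaled between DMSO and PTC124 positive control, with concentration-effect curves classified by fit quality and response.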

The nature of test [5]: S16 Schwann cell PMP22 intronic element beta-lactamase assay (AID 624044; calls by dose curve; further: nearly all actives have a fitted effect of over 15% in size; further: potency means the concentration at half of the fitted maximal effect;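 on ratio activity, negative = inhibition: 0% = DMSO and -100% = potassium clavulanate positive control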). To be noted: S16 rat Schwann cells, PMP22 element beta-lactamase FRET, 24 h; ratio activity, negative = inhibition: at 38.3 µM (top of the series) unless noted. In outline:
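Beta-lactamase reporter under a PMP22 intronic regulatory element in stable S16 rat Schwann cells; 24 h compound exposure. 460 nm blue signal normalized between DMSO (0%) and potassium clavulanate, with 535 nm FRET tracking viability; curves classed by r2 and response.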

Test [6] in a line: qHTS assay for small molecule agonists of the antioxidant response element (ARE) signaling pathway (AID 651741; active means well fitted activation curve with a large enough effect in the signal ratio; the % refers to the signal ratio; further: potency means the concentration at half of the fitted maximal effect). In outline:
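Beta-lactamase reporter under ARE control in HepG2 cells, 2,000 per well, was induced by 16 h compound treatment at 37 C. Read-out was fluorescence from LiveBLAzer B/G FRET substrate after 2 h at room temperature.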

Test [7] in a line: qHTS assay to identify small molecules that stimulate interleukin-8 (IL-8) secretion (AID 651758; active means well fitted activation curve with a large enough effect in the signal ratio; the % refers to the signal ratio; further: potency means the concentration at half of the fitted maximal effect). In outline: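 Secreted IL-8 measured homogeneously by TR-FRET (two labelled anti-IL-8 antibodies, 1-3 h at room temperature) after a 16 h, 37 C compound treatment of THP-1 cells at 2000 cells/well.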
Test [8] is described as follows: qHTS assay for small molecule activators of the p53 signaling pathway (AID 651743; active means well fitted activation curve with a large enough effect in the signal ratio, not every such curve was filed as active; the % refers to the signal ratio; further: % of control where 0% means no effect). To be noted: HCT-116 p53RE-bla, beta-lactamase FRET ratio, 16 h; activation: stronger effect = higher value. In outline:
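After 16 hours compound treatment at 37 C, HCT-116 cells stably expressing p53RE-driven beta-lactamase were loaded with LiveBLAzer B/G FRET substrate for 2 hours at room temperature. Fluorescence intensity served as the p53 activation read-out.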

Several values for one entry are separate records, joined by “and”; a condition that tells them apart may be missing. Equal entries are not always repeated. Inconclusive results are not listed. Unmarked numbers belong to inactive results. Activity calls are given as the source filed them. Unless noted, the call rests on the fitted dose curve; in most records, active means well fitted curve in the direction sought with a large enough effect; inconclusive means small, poorly fitted or top-dose-only effect, or another doubt; inactive means no such curve, though single readings can be large; an effect the other way counts as inactive or inconclusive.

Sequence of Voltage-gated inwardly rectifying potassium channel KCNH2 (Homo sapiens) (Q12809 whole entry, looked up): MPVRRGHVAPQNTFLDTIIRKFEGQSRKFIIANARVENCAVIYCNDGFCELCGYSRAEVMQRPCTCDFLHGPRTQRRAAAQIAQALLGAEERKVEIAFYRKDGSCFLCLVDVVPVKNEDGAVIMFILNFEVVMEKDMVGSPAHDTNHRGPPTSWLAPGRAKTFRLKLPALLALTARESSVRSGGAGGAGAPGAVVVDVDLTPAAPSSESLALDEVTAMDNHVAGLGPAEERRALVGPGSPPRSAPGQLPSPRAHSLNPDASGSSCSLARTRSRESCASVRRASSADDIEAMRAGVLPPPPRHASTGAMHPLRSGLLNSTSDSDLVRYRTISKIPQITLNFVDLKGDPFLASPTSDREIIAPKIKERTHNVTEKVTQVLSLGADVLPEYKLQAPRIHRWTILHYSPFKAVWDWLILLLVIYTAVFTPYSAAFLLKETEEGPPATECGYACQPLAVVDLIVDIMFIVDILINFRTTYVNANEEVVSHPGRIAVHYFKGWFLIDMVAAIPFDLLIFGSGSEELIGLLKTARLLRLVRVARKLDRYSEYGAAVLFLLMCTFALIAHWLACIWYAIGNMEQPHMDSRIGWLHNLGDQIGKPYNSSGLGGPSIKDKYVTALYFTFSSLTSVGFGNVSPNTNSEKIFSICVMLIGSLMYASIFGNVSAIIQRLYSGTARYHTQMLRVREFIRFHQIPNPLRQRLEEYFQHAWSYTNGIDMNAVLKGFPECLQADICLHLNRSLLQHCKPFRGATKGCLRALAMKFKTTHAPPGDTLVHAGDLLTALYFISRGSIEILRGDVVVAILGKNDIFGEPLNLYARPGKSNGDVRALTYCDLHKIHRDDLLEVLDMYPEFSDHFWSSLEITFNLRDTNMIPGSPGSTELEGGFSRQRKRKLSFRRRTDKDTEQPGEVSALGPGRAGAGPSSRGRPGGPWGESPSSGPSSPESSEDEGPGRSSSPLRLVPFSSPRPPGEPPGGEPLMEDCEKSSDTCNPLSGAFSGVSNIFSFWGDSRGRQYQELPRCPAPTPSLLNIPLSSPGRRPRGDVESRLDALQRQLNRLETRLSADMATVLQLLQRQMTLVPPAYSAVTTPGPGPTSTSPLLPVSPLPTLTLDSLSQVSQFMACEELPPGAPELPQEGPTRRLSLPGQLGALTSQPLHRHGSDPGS
Sequence of Luciferin 4-monooxygenase (Photinus pyralis) (P08659 whole entry, looked up): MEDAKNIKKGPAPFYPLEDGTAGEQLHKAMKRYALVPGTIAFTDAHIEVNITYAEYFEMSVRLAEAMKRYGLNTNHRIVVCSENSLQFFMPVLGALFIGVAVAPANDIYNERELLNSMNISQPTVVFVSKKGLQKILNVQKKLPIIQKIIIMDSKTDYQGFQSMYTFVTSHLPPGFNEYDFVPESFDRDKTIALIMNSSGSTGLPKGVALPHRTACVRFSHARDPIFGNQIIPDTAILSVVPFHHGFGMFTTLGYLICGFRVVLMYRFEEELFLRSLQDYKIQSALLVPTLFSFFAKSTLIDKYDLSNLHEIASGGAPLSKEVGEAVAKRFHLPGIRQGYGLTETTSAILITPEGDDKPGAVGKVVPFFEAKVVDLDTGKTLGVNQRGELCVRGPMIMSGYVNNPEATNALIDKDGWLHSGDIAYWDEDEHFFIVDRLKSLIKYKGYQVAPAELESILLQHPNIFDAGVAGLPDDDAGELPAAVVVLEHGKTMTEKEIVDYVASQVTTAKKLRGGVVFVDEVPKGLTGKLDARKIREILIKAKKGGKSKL

Turning to `O=C1c2ccccc2C(=O)C1c1ccc(Cl)cc1`, the Potency entry in test [1], in test [2] and in test [3] was “inactive” in each case.

Turning to `CN(C)C(=O)CCSC(SCCC(=O)O)c1cccc(/C=C/c2ccc3ccc(Cl)cc3n2)c1` (stereo not drawn), the Potency result in test [1] and in test [3] was “inactive” in each case. Besides, the Potency in test [4] was 2.87 µM (active). Further, in test [5], the ratio activity, negative = inhibition is -0.229%.

For the molecule `CC(C)(C)CC(C)(C)c1cc(Cc2cc(C(C)(C)CC(C)(C)C)cc(-n3nc4ccccc4n3)c2O)c(O)c(-n2nc3ccccc3n2)c1`, the Potency result in test [1], in test [2] and in test [3] was “inactive” in each case.

With `O=S(=O)(O)CC(S)CS` (stereo not drawn), the Potency entry in test [1] and in test [2] was “inactive” in each case.

For the molecule `NCC[C@H](O)C(=O)N[C@@H]1C[C@H](N)[C@@H](O[C@H]2O[C@H](CN)[C@@H](O)[C@H](O)[C@H]2O)[C@H](O)[C@H]1O[C@H]1O[C@H](CO)[C@@H](O)[C@H](N)[C@H]1O`, the Potency result in test [1], in test [4] and in test [2] was “inactive” throughout. Also, the ratio activity, negative = inhibition in test [5] was -4.63%.

For `C=C1C(CCl)(CCl)C2(Cl)C(Cl)C(Cl)C1(Cl)C2(Cl)Cl` (stereo not drawn), the Potency was 28.2 µM (active) and 15.8 µM (active) in test [1]; 36.1 µM (active) in test [3]; 37.6 µM (active) in test [6]; 66.8 µM (active) in test [7]. The Potency entry in test [4] is “inactive”. Further, the ratio activity, negative = inhibition in test [5] was -26.3%.

With `CC(CN(C)C)CN1c2ccccc2Sc2ccc(C(F)(F)F)cc21` (stereo not drawn), the Potency in test [1] is 11.2 µM (active). Also, the Potency result in test [4] is “inactive”. In addition, in test [5], the ratio activity, negative = inhibition was -9.58%.

Turning to `CN(C)c1ccc(C(=C2C=CC(=[N+](C)C)C=C2)c2c(O)c(S(=O)(=O)[O-])cc3cc(S(=O)(=O)O)ccc23)cc1`, in test [1], the Potency result was “inactive”. The Potency in test [4] is 14.4 µM (active); in test [3], 36.1 µM (active). Also, the ratio activity, negative = inhibition in test [5] was 1.14%.

Turning to `Cn1cc(NC(=O)c2cc(NC(=O)c3cc(NC=O)cn3C)cn2C)cc1C(=O)NCCC(=N)N`, the Potency result in test [1], in test [4] and in test [2] was “inactive” each time. Besides, the ratio activity, negative = inhibition in test [5] is 5.48%.

Regarding `NC(=S)NS(=O)(=O)c1ccc(N)cc1`, the Potency entry in test [1], in test [2] and in test [3] was “inactive” throughout.

For `CC(C)CCC[C@@H](C)[C@H]1CC[C@H]2[C@@H]3CC[C@@H]4C[C@H](O)CC[C@]4(C)[C@H]3CC[C@]12C`, the Potency result in test [1], in test [4] and in test [3] was “inactive” throughout.

For the molecule `C=CC[N+]1([C@H]2C[C@H]3[C@@H]4CC[C@H]5C[C@H](O)[C@@H](N6CCOCC6)C[C@]5(C)[C@H]4CC[C@]3(C)[C@H]2OC(C)=O)CCCC1`, the Potency entry in test [1], in test [4] and in test [2] was “inactive” in each case. Moreover, in test [5], the ratio activity, negative = inhibition was -0.444%.

For the molecule `Cc1cc(C)c(NC(=O)C[C@H](CC(=O)O)c2cccc3ccccc23)c(C(=O)N2CCC3(CCCC3)CC2)c1`, the Potency entry in test [1], in test [4] and in test [3] was “inactive” each time.

Consider `CC(C)(Oc1ccc(C2CCCc3ccccc32)cc1)C(=O)O` (stereo not drawn), for which the Potency result in test [1], in test [4] and in test [3] was “inactive” each time. In test [5], the ratio activity, negative = inhibition was -0.979%.

On to `COc1ccccc1N1CCN(CCCC(=O)c2ccc(F)cc2)CC1`, for which, in test [1], the Potency was 1.41 µM (active). Further, in test [2], the Potency result was “inactive”.

On to `Nc1nc(=O)n([C@@H]2CS[C@H](CO)O2)cc1F`, for which the Potency entry in test [1], in test [2] and in test [3] was “inactive” throughout.

Consider `C[C@H](CCCC(C)(C)O)[C@H]1CC[C@H]2[C@@H]3CC=C4C[C@@H](O)CC[C@]4(C)[C@H]3CC[C@]12C`, for which the Potency entry in test [1], in test [4] and in test [3] was “inactive” throughout.

Regarding `C=CC[C@@H]1/C=C(\C)C[C@H](C)C[C@H](OC)[C@H]2O[C@@](O)(C(=O)C(=O)N3CCCC[C@H]3C(=O)O[C@H](/C(C)=C/[C@@H]3CC[C@@H](O)[C@H](OC)C3)[C@H](C)[C@@H](O)CC1=O)[C@H](C)C[C@@H]2OC`, the Potency entry in test [1] and in test [4] was “inactive” in each case. In addition, in test [5], the ratio activity, negative = inhibition was -24.4%.

As to `C[C@@](Cc1ccc(O)c(O)c1)(NN)C(=O)O`, the Potency result in test [1] and in test [2] was “inactive” throughout.

As to `COc1cc(NCCCC(C)N)c2ncccc2c1` (stereo not drawn), the Potency result in test [1] and in test [4] was “inactive” throughout. The Potency in test [3] was 6.42 µM (active).

On to `COc1ccc(/C=N/NC(=O)c2ccncc2)c(C(=O)O)c1OC`, for which the Potency result in test [1], in test [2] and in test [3] was “inactive” each time.

Regarding `CCN(CC)CCCC(C)Nc1cc(/C=C/c2ccccc2Cl)nc2cc(Cl)ccc12` (stereo not drawn), the Potency in test [1] is 14.1 µM (active). Further, the Potency entry in test [4] is “inactive”. In addition, the ratio activity, negative = inhibition in test [5] was -1.08%.

For the molecule `CCOc1cc(-c2nccc3cc(OC)c(OC)cc23)cc(OCC)c1OCC`, the Potency result in test [1] and in test [4] was “inactive” each time. In test [5], the ratio activity, negative = inhibition is -11.1%.

On to `N=C(N)c1ccc(/C=C/c2ccc(C(=N)N)cc2O)cc1`, for which the Potency entry in test [1] and in test [2] was “inactive” in each case.

`CCOC(=S)SSC(=S)OCC`: the Potency result in test [1], in test [2] and in test [3] was “inactive” each time.

Regarding `OC1OC[C@@H](O)[C@H](O)[C@@H]1O` (stereo partly drawn), the Potency entry in test [1], in test [2] and in test [3] was “inactive” in each case.

Turning to `Cn1c(O)c(N=NC(N)=S)c2ccccc21`, the Potency result in test [1], in test [4] and in test [3] was “inactive” throughout.

Turning to `O=C(OCc1ccccc1)c1cccnc1`, the Potency result in test [1] and in test [2] was “inactive” each time.

As for `CCCCCCCCCCCCCCCCCC(=O)OCC(C)O` (stereo not drawn), the Potency entry in test [1] and in test [3] was “inactive” throughout. Besides, the ratio activity, negative = inhibition in test [5] was -0.254%.

On to `Cc1ccccn1`, for which the Potency entry in test [4], in test [2] and in test [3] was “inactive” throughout.

As to `COc1ccc(/C=C/C(=O)OCCC(C)C)cc1`, the Potency in test [4] is 11.4 µM (active). Moreover, the Potency result in test [2] and in test [3] was “inactive” each time.

As to `N[C@@H](Cc1cc(I)c(Oc2ccc(O)c(I)c2)c(I)c1)C(=O)O`, the Potency result in test [1] and in test [2] was “inactive” in each case. Besides, the ratio activity, negative = inhibition in test [5] was -3.84%. In addition, in test [8], the activation was 5%.

With `NC(=O)C1c2ccccc2CCc2ccccc21`, the Potency result in test [1], in test [2] and in test [3] was “inactive” each time. In test [5], the ratio activity, negative = inhibition is -1.01%.

With `CCCCCCCCCCCCCCCCOCCOCCOCCOCCOCCOCCOCCOCCOCCOCCOCCOCCOCCOCCOCCOCCOCCOCCOCCOCCO`, the Potency result in test [4] is “inactive”. The Potency in test [2] was 28.7 µM (active); in test [3], 22.8 µM (active); in test [5] it was 19.9 µM (active).

In the case of `O=C(O)CCC/C=C\C[C@@H]1[C@@H](/C=C/[C@@H](O)COc2cccc(C(F)(F)F)c2)[C@H](O)C[C@@H]1O`, the Potency result in test [1], in test [2] and in test [3] was “inactive” each time. The ratio activity, negative = inhibition in test [5] is 4.13%.

The values above are taken from PubChem BioAssay (NCATS).
